Data from ChEMBL document CHEMBL3433997, “St. Jude Leishmania screening dataset” (2016).

Columns and labels:
Assay type in all cases: functional
[1] = molecular target: Solute carrier family 2, facilitated glucose transporter member 1 (Homo sapiens) (UniProt P11166); experiment: ST_JUDE_LEISH: Cytotoxicity at 2uM final concentration against transgenic Leishmania Mexicana promastigotes LmGLUT1 that are glucose transport deficient and complemented with the human glucose transporter GLUT1. Activity is measured by DNA content using SYBR green in vitro
Solute carrier family 2, facilitated glucose transporter member 1 (Homo sapiens), sequence (P11166 whole entry): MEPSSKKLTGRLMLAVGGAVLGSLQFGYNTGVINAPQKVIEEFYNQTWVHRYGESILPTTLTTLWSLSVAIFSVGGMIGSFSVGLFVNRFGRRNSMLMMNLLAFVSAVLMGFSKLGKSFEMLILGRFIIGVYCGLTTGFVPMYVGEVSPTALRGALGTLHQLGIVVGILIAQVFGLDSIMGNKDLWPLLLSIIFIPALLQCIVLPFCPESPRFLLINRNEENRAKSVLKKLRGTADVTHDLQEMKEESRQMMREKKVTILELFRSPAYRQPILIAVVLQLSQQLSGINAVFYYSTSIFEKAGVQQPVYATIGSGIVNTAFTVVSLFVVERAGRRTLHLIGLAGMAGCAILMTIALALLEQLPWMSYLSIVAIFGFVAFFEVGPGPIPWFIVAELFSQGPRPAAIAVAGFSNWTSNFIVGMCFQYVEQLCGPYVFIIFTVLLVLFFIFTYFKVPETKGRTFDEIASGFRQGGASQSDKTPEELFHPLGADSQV

[2] = molecular target: Hexose transporter 1 (Plasmodium falciparum) (UniProt O97467); experiment: ST_JUDE_LEISH: Cytotoxicity at 2uM final concentration against transgenic Leishmania Mexicana promastigotes LmPfHT that are glucose transport deficient and complemented with the Plasmodium falciparum hexose transporter. Activity is measured by DNA content using SYBR green in vitro
[3] = molecular target: Glucose transporter (Leishmania mexicana) (UniProt O61059); experiment: ST_JUDE_LEISH: Cytotoxicity at 2uM final concentration against transgenic Leishmania Mexicana promastigotes LmGT2 that are glucose transport deficient and complemented with the L. Mexicana glucose transporter 2. Activity is measured by DNA content using SYBR green in vitro

| Compound | inhibition [1] | inhibition [2] | inhibition [3] |
| --- | --- | --- | --- |
| COc1ccc(CN2CCC(Oc3cccc(NC(=O)c4ccc(C(F)(F)F)cc4)c3)CC2)cc1 | 0.69% | 1.18% | 3.45% |
| O=S(=O)(Nc1cccc(F)c1CNCc1ccccn1)c1ccc(Cl)c(Cl)c1 | -1.4% | 0.71% | -2.5% |
| O=C(Cc1cccnc1)N(Cc1ccc(-c2ccc(CNCc3cccnc3)cn2)cc1)C1CCN(Cc2ccccc2)CC1 | -1.34% | -0.95% | -1.68% |
| O=C(Nc1ccc2c(c1)CCC2)c1cccc(N2CCN(c3ccncc3)CC2)c1 | 1.86% | 4.51% | 1.58% |
| O=C(Nc1ccc([N+](=O)[O-])cc1Br)c1cc2ccccc2nc1Cl | 8.95% | 8.73% | 7.12% |
| O=C(Nc1ccc(Cl)c(Cl)c1)C1CCC(=O)N1[C@@H](Cc1ccccc1)C(=O)NCCc1ccc(Cl)cc1 (stereo partly drawn) | 0.51% | 0.41% | 1.43% |
| Nc1cccc(CNCc2ccc(-c3ccc(-c4nc5cc(F)ccc5[nH]4)s3)cc2)c1 | -2.38% | 0.25% | -1.11% |
| COc1ccc(S(=O)(=O)NC2CCN(c3cc(C)nc(Nc4cccc(C#N)c4)n3)CC2)cc1 | 4.31% | 1.33% | 0.61% |
| Oc1ccc(CCNc2nc(NCCOc3ccccc3-c3ccccc3)nc(N3CCNCC3)n2)cc1 | 1.26% | 0.85% | 1.75% |
| CN1CCC(N(Cc2ccc(-c3ccc(C(F)(F)F)cc3)nc2)C(=O)Cn2c(CCc3cccc(F)c3F)cc(=O)c3ccccc32)CC1 | 6.73% | 6.06% | 7.68% |
| CCOc1ccc(NC(=O)c2cn3nc(-c4ccc(OCC)cc4)cc3nc2C2CCNCC2)cc1 | 1.5% | 2.58% | 3.37% |
| O=S(=O)(Nc1cccc(CCN2CCC(N3CCCCC3)CC2)c1)c1cccc2ccccc12 | 4.59% | 2.76% | 3.28% |
| O=C(NC1CCN(Cc2ccccc2)CC1)c1ccc(CNC2CCN(Cc3ccccc3)CC2)cc1 | 4.84% | 3.94% | 4.42% |
| Cc1cc(NCCc2ccccc2)nc(N/C(=N/CC(=O)OC(C)(C)C)Nc2ccc(C(F)(F)F)cc2)n1 | 4.08% | 0.44% | 2.34% |
| Clc1cccc(-c2nc(Nc3ccnc(-c4ccc(CN5CCOCC5)cc4)c3)c3ccccc3n2)c1 | 4.42% | 3.91% | 3.58% |
| CCCc1cc(C)ccc1OCCCON1C(NC(=O)OCC)=NC(NC(=O)OCC)=NC1(C)C | -0.11% | 1.76% | -0.57% |
| O=[N+]([O-])c1c(O)nc2c(c1O)CCC2 | 4.52% | 4.36% | 4.11% |
| CN(C)C(=O)CC(=O)NCc1c(Cl)cccc1Cl | 0.42% | 4.4% | 2% |
| Cc1cc(F)ccc1Nc1nc(N(C)c2ccccc2)c2cccc(OCCO)c2n1 | 13.7% | 11.2% | 4.48% |
| O=C(Nc1ccc(N2CCN(Cc3ccccc3Cl)CC2)cc1)c1ccc([N+](=O)[O-])o1 | 71.5% | 51.2% | 11.1% |
| Nc1nc(N)c2cc(Cc3ccccc3Cl)cnc2n1 | -0.18% | 2.28% | 1.45% |
| CC(=O)N(C)C1CCN(Cc2ccc(-c3ccc(-c4nc5cc(F)ccc5[nH]4)s3)cc2)C1 (stereo not drawn) | 8.07% | 5.96% | 6.2% |
| COc1ccc(CNC2Cc3ccccc3C2)cc1-c1ccc(S(=O)(=O)NCCc2ccccn2)s1 | 0.76% | 0.03% | 2.04% |
| Nc1cccc(CNCc2cccc(-c3cccc(-c4nc5ccccc5[nH]4)c3)c2)c1 | -1.07% | 1.34% | -0.53% |

| Compound | inhibition [1] | inhibition [2] | inhibition [3] |
| --- | --- | --- | --- |
| Cc1cccc2nc(-c3ccc(-c4cccc(NC(=O)c5cnccc5C(F)(F)F)c4)cc3)[nH]c12 | 11.2% | 10.4% | 8.19% |
| COc1ccc(CNCCCCCCNCc2ccc(OC)c3ccccc23)c2ccccc12 | 59.7% | 97.2% | 103% |
| Clc1cc(Nc2ccnc3ccc(Br)cc23)ccc1Oc1ccc2ccccc2c1Cl | 2.41% | 5.44% | 1.22% |
| N#Cc1ccccc1N1CCN(C2CCC(NC(=O)c3n[nH]c4cc(C(F)(F)F)ccc34)CC2)CC1 (stereo not drawn) | 2.94% | 1.88% | 0.43% |
| CC1(CCCCN2CCC(c3c[nH]c4cnccc34)CC2)C(=O)Nc2cccc(Cl)c21 (stereo not drawn) | 0.37% | 0.54% | 1.21% |
| Cc1cc(=NN=Cc2cccc(F)c2)c2cc(F)ccc2[nH]1 | 8.18% | 9.63% | 4.81% |
| Cc1cc2c(NC(=O)NC3CCN(CCc4cccc(Cl)c4)CC3)cccc2cn1 | -1.26% | 1.1% | -3.28% |
| O=C(NCCN1CCC(NC(=O)c2ccc(-c3ccccn3)s2)CC1)c1ccc(Cl)c(Cl)c1 | 3.53% | 4.02% | 4.43% |
| CCNCc1cccc(-c2ccc3ccnc(N)c3c2)c1 | 4.49% | 3.12% | 4.03% |
| CN(Cc1cnc2nc(N)nc(N)c2n1)c1ccc(C(=O)N[C@H](CCC(=O)OC(C)(C)C)C(=O)N[C@@H](CCC(=O)OC(C)(C)C)C(=O)OC(C)(C)C)cc1 | 2.25% | 1.59% | 3.05% |
| O=C(Nc1ccsc1)Nc1cccc(-c2ccc(-c3nc4cc(C(F)(F)F)ccc4[nH]3)cc2)c1 | 6.66% | 6.27% | 7.95% |
| Cc1cc(CN2CCCC(OC(c3ccc(F)cc3)c3ccc(F)cc3)C2)ccc1O (stereo not drawn) | 9.25% | 4.88% | 0.78% |
| O=C(Nc1cccc(Cl)c1)N[C@H]1CCN(Cc2ccc(OCCCN3CCCCC3)cc2)C1 | 9.4% | 9.12% | 8.16% |
| O=C(c1cc(OC(F)(F)F)ccc1O)N1CCN(c2ccccc2)CC1 | 5.08% | 4.52% | 7.06% |
| Cc1nc(O)c2c(ccc3ccc(CNc4ccc(C(=O)N[C@@H](CCC(=O)O)C(=O)O)cc4)cc32)n1 | 0.64% | 2.36% | 1.05% |
| CCCCNc1cc(NCCCC)c2c(n1)[nH]c1ccccc12 | 18.4% | 16.6% | 4.43% |
| CC(C)CC(NC(=O)c1cc2ccccc2s1)C(=O)N1CCCCCC1c1ccc(C(C)(C)C)cc1 (stereo not drawn) | -2.77% | -0.83% | -0.81% |
| O=C(c1cc(-c2cccs2)n[nH]1)N1CCN(S(=O)(=O)c2ccc(Cl)cc2)CC1 | 2.31% | 2.77% | 1.76% |
| O=C(Cc1c[nH]cn1)Nc1ccc(-c2ccc(-c3nc4ccccc4[nH]3)s2)cc1 | 4.05% | 5.17% | 1.71% |
| Cc1ncccc1C(=O)Nc1cccc(-c2cccc(-c3nc4cccc(C)c4[nH]3)c2)c1 | 0.36% | 1.44% | 1.05% |
| Nc1ncnc2c1ncn2C(CO)Cc1ccc(O)cc1 (stereo not drawn) | 9.32% | 6.45% | 8.36% |
| COc1ccc2nccc([C@@H](O)CN3CCC(NC(=O)/C(=C/c4ccccc4)c4ccc(-c5ccccc5)cc4)CC3)c2c1 | 1.6% | 0.83% | 0.6% |
| O=S(=O)(c1ccccc1)C1CC1 | 1.39% | 0.38% | -0.5% |
| O=C(/C=C/c1ccc(Cl)c(Cl)c1)N1CCC(CN2CCC(Cc3cc4ccccc4[nH]3)CC2)CC1 | 0.17% | 2.49% | 0.81% |

| Compound | inhibition [1] | inhibition [2] | inhibition [3] |
| --- | --- | --- | --- |
| CC1(C)Cc2c(oc3ncn(CCn4cnc5oc6c(c5c4=N)CC(C)(C)SC6)c(=N)c23)CS1 | -0.76% | 0.58% | -0.4% |
| CC(C)NCc1ccc(-c2ccc(NC(=O)c3cccc(C#N)c3)cc2)cc1 | 1.38% | 1.38% | -1% |
| O=C(Nc1cccc(Cl)c1)c1cnc(N2CCN(c3ccncc3)CC2)c(Cl)c1 | 23.4% | 42% | 12.7% |
| CCc1cn2c3c(cc(C(=O)N[C@@H](Cc4ccccc4)[C@H](O)CNC4CCCC4)cc13)N(C)S(=O)(=O)CC2 | 8.55% | 9.26% | 5.93% |
| Cc1ccc(OCCCCON2C(=N)N=C(N)NC2(C)C)cc1C | 1.02% | 1% | 0.54% |
| CN(C)CCCOc1ccc(CN2CC[C@H](NC(=O)c3ccc(Cl)c(Cl)c3)C2)cc1Cl | 13.3% | 10.7% | 8.69% |
| Fc1ccc2cc(C=Cc3ccncc3)[nH]c2c1 | 2.24% | 4.09% | 0.56% |
| Cc1ccc(CNC(=O)[C@H](Cc2ccccc2)Nc2cc(C)nc(NCC3CCCCC3)n2)cc1 | 3.25% | 4.57% | 0.14% |
| CC(Cc1ccc(OCC(=O)NCC2CCN(CCc3cccc(Cl)c3)CC2)cc1)NCCc1cccc(Cl)c1 (stereo not drawn) | 3.07% | 4.09% | 1.92% |
| COc1cccc2cc(C(=O)N[C@@H](CC(C)C)C(=O)NC3CC[C@@H](C)N(C(=O)Nc4ccncc4)CC3=O)oc12 (stereo partly drawn) | 9.49% | 4.38% | 3.24% |
| COc1ccc(CN2CCC(C(=O)Nc3cccc(-c4cccc(Cl)c4)c3)CC2)cc1O | 5.45% | 7.5% | 6.49% |
| O=C(CCCCCNC(=O)c1ccc(O)c(-c2ccc(Cl)c(Cl)c2)c1)NCCN1CCOCC1 | 4.35% | 3.57% | 2.65% |
| Cc1cc2cc(/C=C/C(=O)NC3CCC(CCN4CCc5ccc(C#N)cc5CC4)CC3)ccc2[nH]1 (stereo not drawn) | 9.08% | 7.95% | 8.66% |
| CC1(C)NC(N)=NC(=N)N1OCCCOc1cc(Cl)ccc1Cl | 13.6% | 13.5% | 13.6% |
| CCCC1N=C(N)N=C(N)N1c1ccc(C)c(C)c1 (stereo not drawn) | -0.66% | -2.19% | -2.79% |
| Nc1ncc(Cc2cc(Cl)c(N)c3ncccc23)c(N)n1 | 2.6% | 2.88% | 2.91% |
| OCCNc1nc(Nc2cccc(O)c2)nc2ccccc12 | 4.65% | 3.14% | 4.01% |
| OCCN1CCN(Cc2ccc(-c3cccc(-c4nc5cc(C(F)(F)F)ccc5[nH]4)c3)cc2)CC1 | 7.65% | 7.08% | 7.33% |
| CCc1c(C)c(C#N)c2nc3ccccc3n2c1NCc1ccco1 | 4.43% | 4.23% | 2.13% |
| O=C(NC1CCCC1)c1cc2c(=O)n3ccccc3nc2[nH]/c1=N/CCc1ccccc1 | 11.5% | 8.49% | 5.94% |
| O=C(/C=C/c1ccc(Cl)c(Cl)c1)N1CCC(CN2CCC(c3c[nH]c4ccncc34)CC2)CC1 | 4.66% | 5.47% | 5.44% |
| COc1cc(CN/C(=N/c2ccc(-c3ccccc3)cc2)Nc2ccc(C#N)cc2O)cc(OC)c1 | 1.7% | 0.59% | 0.77% |
| O=C(Cn1c(SCc2cccc(F)c2F)cc(=O)c2ccccc21)N(CCN1CCCCC1)Cc1ccc(-c2ccc(C(F)(F)F)cc2)cc1 | -1.53% | -1.37% | -1.85% |
